Measured values reported in PubChem BioAssay (Tox21).
Records with an inconclusive call do not appear. The source made the active and inactive calls. Calls come from the whole dose curve; as a rule, active = well fitted cell-killing curve with a large enough effect in the repeat runs; inconclusive = weak or mixed curves, or effect the other way; inactive = flat fitted curve, though single readings scatter.

Experiment: qHTS assay to identify small molecule antagonists of the androgen receptor (AR) signaling pathway using the MDA cell line - cell viability counter screen (AID 743041; note: nearly all actives have a fitted effect of over 45% in size)
Conditions: MDA-kb2 viability, CellTiter-Fluor, 16 h, cells co-treated with R1881 androgen agonist; series mostly up to 70.3 µM; viability change, negative = cytotoxic: at the top concentration
Text: National Center for Advancing Translational Sciences [NCATS]
NIH Chemical Genomics Center [NCGC]
U.S. Environmental Protection Agency [EPA]
National Institutes of Environmental Health Sciences [NIEHS]
National Toxicology Program [NTP]
U.S. Food and Drug Administration [FDA]
Androgen receptor (AR), a nuclear hormone receptor, plays a critical role in AR-dependent prostate cancer and other androgen related diseases. Endocrine disrupting chemicals (EDCs) and their interactions with steroid hormone receptors like AR may cause disruption of normal endocrine function as well as interfere with metabolic homeostasis, reproduction, developmental and behavioral functions. To identify the compounds that inhibit AR signaling, MDA-kb2 AR-luc cell line (from ATCC, deposited by Wilson et al.) was used to screen the Tox21 10K compound library. MDA-kb2 AR-luc cell line is human breast carcinoma cell line that was stably transfected with a luciferase reporter gene under control of the MMTV promoter containing response elements for both androgen receptor (AR) and glucocorticoid receptor (GR). The cytotoxicity of the Tox21 compound library against the MDA-kb2 AR-luc cell line was tested in parallel by measuring the cell viability using CellTiter-Fluor assay (Promega, Madison, WI) in the same wells.
Tox21 Assay Protocol Summary:
MDA-kb2 AR-luc cells were dispensed at 3,000 cells/4 uL/well of culture medium into white wall/solid-bottom 1536-well plates using a Multidrop Combi (ThermoFisher Scientific, Waltham, MA) dispenser. After the assay plates were incubated at a 37C and 0% CO2 for 5 hr, 23 nL of compounds dissolved in DMSO, positive controls or DMSO only was transferred to the assay plate by a Pintool station (Kalypsys, San Diego, CA), followed by addition of 1 uL of agonist (R1881) in culture medium using a Bioraptr Flying Reagent Dispenser (FRD) workstation (Beckman Coulter, Indianapolis, IN, USA). The plates were incubated at a 37C and 0% CO2 for 16 h. After 15.5 h incubation, 1uL of CellTiter-Fluor reagent (Promega) was added using a Bioraptr FRD to each plate for measuring cytotoxicity. The fluorescence intensity was quantified on a ViewLux plate reader (PerkinElmer, Shelton, CT) following 30 min incubation at 37C and 0% CO2.
% is set by controls: 0 for no effect and ±100 for the full control effect.

| SMILES | viability change, negative = cytotoxic | Potency |
| --- | --- | --- |
| CCO[Si](CC)(OCC)OCC | -0.303% (inactive) | – |
| C=CC(=O)OCC1CCCO1 (stereo not given) | 9.8% (inactive) | – |
| Cc1ccc(C(=O)O)cc1[N+](=O)[O-] | 8.95% (inactive) | – |
| CC(C)=CCC/C(C)=C/COC=O | 3.42% (inactive) | – |
| CC(Oc1cc(Cl)ccc1Cl)C(=O)O (stereo not given) | -3.28% (inactive) | – |
| CC(C)Nc1ccccc1 | -2.65% (inactive) | – |
| CCCC(=O)OC/C=C(\C)CCC=C(C)C | 11.2% (inactive) | – |
| CSc1cnccn1 | 2.7% (inactive) | – |
| Cc1cccc(Cl)c1 | 4.9% (inactive) | – |
| CC(C)C1OCCN1CCOC(=O)NCCCCCCNC(=O)OCCN1CCOC1C(C)C (stereo not given) | -1.52% (inactive) | – |
| CO/N=C(/C(=O)N[C@@H]1C(=O)N2C(C(=O)[O-])=C(C[n+]3ccn4ncccc43)CS[C@H]12)c1nsc(N)n1 | – | inactive |
| c1ccc2cnccc2c1 | -3.4% (inactive) | – |
| CC(=O)CC(=O)Nc1ccc(C)cc1C | 1.36% (inactive) | – |
| Cc1c(C(=O)c2c[nH]n(C)c2=O)ccc(S(C)(=O)=O)c1C1=NOCC1 | 6.36% [at 32.5 µM] (inactive) | – |
| CC(=O)CCc1ccc(OC(C)=O)cc1 | 2.86% (inactive) | – |
| NCCOCCN | -0.0809% (inactive) | – |
| O=C1CCCCO1 | -3.24% (inactive) | – |
| CO[C@@]1(NC(=O)Cc2cccs2)C(=O)N2C(C(=O)O)=C(COC(N)=O)CS[C@@H]21 | – | inactive |
| CCCCCCCCCOC(=O)c1ccccc1C(=O)OCCCCCCCCC | -1.05% (inactive) | – |
| CCCCCC(C)O (stereo not given) | -1.79% (inactive) | – |

| SMILES | viability change, negative = cytotoxic | Potency |
| --- | --- | --- |
| CC(C)=CCC[C@@](C)(O)[C@H]1CC=C(C)CC1 | -1.79% (inactive) | – |
| CN(C)CCOC(=O)C(c1ccccc1)C1(O)CCCC1 (stereo not given) | -0.0536% (inactive) | – |
| N[C@@H](Cc1ccc(O)cc1)C(=O)O | -5% (inactive) | – |
| CC1c2ccccc2CN1NC(=O)c1ccc(Cl)c(S(N)(=O)=O)c1 (stereo not given) | -5.41% (inactive) | – |
| CCCSSCCC | 3.75% (inactive) | – |
| O=C(CN1CCNCC1)NC1CCCCC1 | 3.2% (inactive) | – |
| O=[N+]([O-])c1c(Cl)cc(Cl)cc1Cl | -1.3% (inactive) | – |
| CCCCCCCCCOC(=O)CCCCC(=O)OCCCCCCC | -0.518% (inactive) | – |
| COc1ccc2c(c1)c1c3n2CCN(C)C3=NCC1 | 0.699% (inactive) | – |
| CN1C[C@@H]2C[C@H]1CN2c1cc2c(cc1F)c(=O)c(C(=O)O)cn2C1CC1 | -0.142% (inactive) | – |
| Fc1ccccc1 | 3.55% [at 95 µM] (inactive) | – |
| C=CCCCCCCCCC(=O)OCCCC | -0.139% (inactive) | – |
| C=CCCCCCCCC | 0.669% [at 95 µM] (inactive) | – |
| Nc1nc(-c2ccccc2)c(Br)c(=O)[nH]1 | -9.12% (inactive) | – |
| COc1nc(N)nc2nc[nH]c12 | -2.03% (inactive) | – |
| Cn1c(=O)c2c(ncn2CCO)n(C)c1=O | 4.96% (inactive) | – |
| CCCCCCC1(C)CCC(=O)O1 (stereo not given) | 1.28% (inactive) | – |
| OC[C@H]1O[C@@H](O[C@@H]2[C@@H](CO)O[C@](O)(CO)[C@H]2O)[C@H](O)[C@@H](O)[C@H]1O | 12.8% (inactive) | – |
| CC1OCCC1=O (stereo not given) | -0.474% (inactive) | – |
| Cc1cc(-c2ccccc2)nnc1NCCN1CCOCC1 | 5.86% (inactive) | – |
